Reference: PubChem BioAssay AID2057 (The Scripps Research Institute Molecular Screening Center, 2009)
Screen size: about 320,000 compounds; about 2,100 (0.66%) were called active. What follows is part of a selection rich in actives, with near analogues and random picks from the rest. A number with no mark means an inactive call.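 The calls were made as follows: active = inhibition above the mean inhibition of all tested compounds plus 3 SD, set per campaign (cut at about 40% in these data); inactive = the rest.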

molecular target: Induced myeloid leukemia cell differentiation protein Mcl-1 (Homo sapiens) (UniProt Q07820); assay: inhibitors of MCL1 binding to BIM-BH3, primary screen, biochemical, fluorescence polarization (AID 2057); details: GST-MCL1 / FITC-Bim-BH3 fluorescence polarization; at 10.9 µM; hits give high values;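 also: 0% = DMSO wells and 100% = unlabeled Bim-BH3 peptide control; higher means more loss of mP so more displacement of Bim peptide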
Sequence (Q07820 whole entry, looked up): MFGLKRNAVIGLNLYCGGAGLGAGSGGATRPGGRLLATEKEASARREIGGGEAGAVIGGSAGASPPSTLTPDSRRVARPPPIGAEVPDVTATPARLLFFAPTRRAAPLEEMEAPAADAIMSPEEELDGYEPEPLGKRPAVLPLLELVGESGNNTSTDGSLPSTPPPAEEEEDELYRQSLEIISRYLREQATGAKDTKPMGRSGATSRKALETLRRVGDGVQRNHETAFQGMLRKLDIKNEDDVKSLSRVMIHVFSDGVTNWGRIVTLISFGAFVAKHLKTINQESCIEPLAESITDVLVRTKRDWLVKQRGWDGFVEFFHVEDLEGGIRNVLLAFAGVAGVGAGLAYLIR

Row | SMILES | inhibition
1 | O=C(Nc1ccc(C(=O)O)c(O)c1)c1ccccc1 | -1.25%
2 | CN(C)/C=C1/Nc2ccccc2C1=O | 5.28%
3 | CCCC1OC23CCCCC2C(C#N)(C#N)C1(C#N)C(=N)O3 (configuration not stated) | 95.8% (active)
4 | CCN(CC)S(=O)(=O)c1ccc2[nH]c(=O)cc(C(=O)N(C)C3CCS(=O)(=O)C3)c2c1 (configuration not stated) | 7.4%
5 | CC[C@]1(O)C[C@@H]2CN(CCc3c([nH]c4ccccc34)[C@@](C(=O)OC)(c3cc4c(cc3OC)N(C)[C@H]3[C@@](O)(C(=O)OC)[C@H](OC(C)=O)[C@]5(CC)C=CCN6CC[C@]43[C@@H]65)C2)C1 | 119% (active)
6 | CCCC[C@@H]1CN=C(N)N1CCc1cc(C(F)(F)F)cc(C(F)(F)F)c1 | 10.6%
7 | CC(=O)Nc1ccc(Nc2cc(C)nc(Nc3ccc(NC(C)=O)cc3)n2)cc1 | -11.2%
8 | Cc1cccc[n+]1CC(=O)c1ccccc1 | 9.96%
9 | Cc1ccc(S(=O)(=O)C(C#N)c2nc3ccccc3nc2N2CCCC2)cc1C (configuration not stated) | 75.8% (active)
10 | Cc1ccc(S(=O)(=O)Nc2nc3ccccc3nc2N2CCc3ccccc3C2)cc1 | 12.7%
11 | COc1cc(/C=N\Nc2ccc([N+](=O)[O-])cn2)ccc1OCC(=O)O | -10.5%
12 | CC(=O)NC(C)(C)C1CC=C(C)/C(=N\O)C1 (configuration not stated) | -0.57%
13 | Cn1c(Nc2ccccc2)cc(=O)n(C)c1=O | -3.95%
14 | C=CCNc1nnc(SCC(=O)N2CCCCC2)c2ccccc12 | 120% (active)
15 | O=C(COC(=O)/C=C/c1ccc(OC(F)F)cc1)NC1CCCCC1 | -2.99%
16 | CSc1ncccc1C(=O)OCc1ccc(Br)cc1 | 4.52%
17 | Oc1[nH]c2ccc(Br)cc2c1N=Nc1nn[nH]n1 | 6.9%
18 | COCCNC(=O)Nc1ccc2nc(-c3ccco3)c(-c3ccco3)nc2c1 | 131% (active)
19 | CN(CCOc1ccccc1)C(=O)c1cc(-c2ccco2)nc2ccccc12 | 46% (active)
20 | CCCn1c(C(C)Nc2nc(-c3ccc(C)cc3)cs2)nc2cc(Cl)c(N3CCCCC3)cc21 (configuration not stated) | 5.75%
21 | Cc1ccc(NS(=O)(=O)c2ccc(F)cc2)nc1 | 1.22%
22 | Cc1nc2cc(NC(=O)NCc3ccccc3)ccc2o1 | -6.46%
23 | Cn1ccs/c1=N\S(=O)(=O)c1ccc(C(C)(C)C)cc1 | 5.09%

Row | SMILES | inhibition
24 | CCNc1nc(N)nc(-c2cc(Cl)ccc2OC)n1 | -1.8%
25 | CCOc1ccccc1NC(=O)C1CCCN(S(=O)(=O)c2ccccc2)C1 (configuration not stated) | -2.29%
26 | Cc1cccn2c(=O)c3cc(C(=O)NCCN4CCOCC4)c(=N)n(Cc4cccnc4)c3nc12 | 46.7% (active)
27 | COc1cccc(NC(=O)C2C(c3ccccc3)C2(Cl)Cl)c1 (configuration not stated) | 6.86%
28 | CCC(C)CN1CCC(CO)(Cc2ccccc2Cl)CC1 (configuration not stated) | 0.34%
29 | CC(=O)N1CCN(C(=O)c2cc(-c3ccc(C)o3)nc3ccccc23)CC1 | 7.28%
30 | COC/C=C/C1=CC2=CC(=O)C(C)(OC(=O)CCC(=O)OC)C(=O)C2=CO1 (configuration not stated) | 64.3% (active)
31 | COc1ccccc1NC(=O)C[n+]1ccccc1 | -1.7%
32 | Cc1cc(C)c(-c2csc(NC(=O)CCCc3nc4ccccc4c(=O)[nH]3)n2)c(C)c1 | -5.51%
33 | O=C(CNC(=O)Cc1ccccc1)N=Nc1c(O)[nH]c2ccc(Br)cc12 | 4.04%
34 | NS(=O)(=O)c1cccc(NC(=O)CC23CC4CC(CC(Br)(C4)C2)C3)c1 | -1.18%
35 | Cc1cccc(-c2nc(Nc3ccc(O)cc3)c3ccccc3n2)c1 | 3.74%
36 | O=C(Nc1nccs1)c1cc(S(=O)(=O)N2CCOCC2)c(Cl)cc1Cl | 5.02%
37 | N/C(=N\OC(=O)CCc1ccccc1)c1cccnc1 | 4.17%
38 | CC1CCN(C(=O)c2ccccc2NC(=O)Cc2ccccc2)CC1 | 2.82%
39 | CC[N+](C)(CC)CCC[n+]1c(-c2ccccc2)c2cc(N)ccc2c2ccc(N)cc21 | 122% (active)
40 | CCCSc1ncccc1C(=O)O | -3.51%
41 | COC(=O)c1sc(NC(=S)NC(=O)c2ccc(C)cc2)nc1C | 98.3% (active)
42 | Cc1noc(C)c1-c1nc(CSc2ccc(Cl)cc2)no1 | 7.94%
43 | Cc1ccc(C(=O)NC(=S)Nc2ccc(N3CCOCC3)cc2)cc1 | 46.3% (active)
44 | COc1ccc(OC)c2[nH]c(=O)c(CCNC(=O)C(=O)c3c[nH]c4ccccc34)cc12 | 7.82%
45 | CCC(=O)c1ccc(OCC(=O)Nc2ccc(N3CCCCC3)cc2)cc1 | 0.81%
46 | CC(C)c1csc(CN2CCC(CO)(Cc3ccccc3)CC2)n1 | 8.03%

Row | SMILES | inhibition
47 | c1ccc(CSc2nnc(-c3ccco3)c(-c3ccco3)n2)cc1 | 82.3% (active)
48 | COc1ccc2[nH]c(C)c(CCN(Cc3cccs3)C(=S)Nc3ccccc3OC)c2c1 | 65.3% (active)
49 | CC12CCC(C(=O)N(NC(=O)c3ccccc3O)C1=O)C2(C)C (configuration not stated) | 42.7% (active)
50 | CC1CCN(C(=O)c2ccc(S(=O)(=O)Cc3cc(F)ccc3F)c([N+](=O)[O-])c2)CC1 | 6.72%
51 | CCN1CC=C2C(C#N)=C(N)C(C#N)(C#N)[C@H](c3ccoc3)[C@H]2C1 | 171% (active)
52 | Cc1cc(C)c2c(-n3cccc3)c(C(=O)NNS(=O)(=O)c3ccc(F)cc3)sc2n1 | 13.1%
53 | CCOC(=O)c1ccc[n+](CC(=O)Nc2ccccc2OC(F)F)c1 | -5.72%
54 | Cc1ccc(C(=O)COC(=O)CCCC(=O)NC2CCCCC2)cc1[N+](=O)[O-] | -0.81%
55 | COc1ccc(N2CC(C(=O)NCCN3C(=O)S/C(=C\c4cccnc4)C3=O)CC2=O)c(OC)c1 (configuration not stated) | 166% (active)
56 | CC(=O)N1c2ccc(S(=O)(=O)N3CCC(C(=O)NC4CCCCC4C)CC3)cc2CC1C (configuration not stated) | 2%
57 | COc1ccccc1C(=O)NCCC(=O)NC(C)CCc1ccccc1 (configuration not stated) | -13.4%
58 | NC(=O)C1=C[C@@H](c2ccc3c(c2)OCO3)C[C@@H](OCCCCO)O1 | 12.6%
59 | COc1ccccc1N1CCN(C(=O)c2cc(=O)c3cc(C)cc(C)c3o2)CC1 | 0.82%
60 | COc1ccc(CN2CC(C(=O)NC3CCCCC3)CC2=O)cc1 (configuration not stated) | 1.62%
61 | COc1ccc(-c2ccc(OC(=O)NC3CCS(=O)(=O)C3)cc2)cc1 (configuration not stated) | 5.93%
62 | CC(=O)N1CCC(C(=O)OCc2ccc(Cl)cc2)(c2ccccc2)CC1 | 7.68%
63 | Cc1ccnc(NC(=O)CNC(=O)c2ccccc2)c1 | 6.08%
64 | C#CCNC(=O)[C@H](Cc1ccc(C(=O)c2ccccc2)cc1)NC(=O)OC(C)(C)C | -1.48%
65 | Nc1nc(NCC(=O)O)nc(N2CCCCCC2)c1[N+](=O)[O-] | 1.22%
66 | C=CCn1c(=S)[nH]c2scc(-c3ccco3)c2c1=O | 67.4% (active)
67 | C=CCOc1cccc(C2C(C(=O)c3ccc(C)o3)=C(O)C(=O)N2CCCn2ccnc2)c1 (configuration not stated) | -4.11%
68 | CC(Oc1ccccc1)C(=O)Nc1c2c(nn1-c1ccccc1)CS(=O)C2 (configuration not stated) | 3.14%
69 | O=C(NCCc1ccccc1)C1CC1 | 3.41%

Row | SMILES | inhibition
70 | CC1(C)Cc2c(C#N)c(SCc3nc4ccccc4[nH]3)nc(N3CCOCC3)c2CO1 | 3.45%
71 | O=C1CCN(C(=O)Nc2ccccc2)N1 | -0.78%
72 | COc1ccccc1N1CCN(S(=O)(=O)CCNC(=O)c2ccc(OC(C)C)cc2)CC1 | -5.21%
73 | O=C(OCc1cc(Cl)ccc1OC(F)F)c1cccnc1 | -0.26%
74 | CCOC(=O)c1cc2n(c1N)-c1ccccc1C2=O | 153% (active)
75 | COCc1cc(=O)n2[nH]c(C)c(-c3ccccc3)c2n1 | 10.3%
76 | CC(=O)c1ccc(NC(=O)CCc2nnc3ccc(NCc4ccco4)nn23)cc1 | 2.1%
77 | Cc1cccc(OCC(=O)NCC(=O)N/N=C/c2ccc(N(C)C)cc2)c1 | 5.85%
78 | COc1ccc(C2CC(c3ccc(C)cc3)Nc3nc(N)nn32)cc1 (configuration not stated) | -0.86%
79 | Cc1nc2cc(S(=O)(=O)C(F)(F)F)ccc2s1 | -1.41%
80 | Cc1ccc(C(=O)N/N=C\c2cc(Br)c(Br)o2)cn1 | 46% (active)
81 | COC(=O)c1cc(OCC(=O)NC2CCCc3ccccc32)cc(C(=O)OC)c1 (configuration not stated) | 40.6% (active)
82 | Cc1cc2ccccc2n1CCNC(=O)COc1ccc2ccccc2c1 | 2.6%
83 | COC(=O)C1CCN(C(=O)c2cc(=O)[nH]c3ccccc23)CC1 | -5.36%
84 | CCOc1ccc(N(CC(=O)NCC2CCCO2)S(=O)(=O)c2ccc(C)cc2)cc1 (configuration not stated) | -3.41%
85 | CCOC(=O)C1CCCN(C(=O)COc2ccc(N(C)S(=O)(=O)c3ccc(C)cc3)cc2)C1 (configuration not stated) | -2.82%
86 | CCOC(=O)N1CCN(C(=O)C(C)NC(=O)c2ccco2)CC1 (configuration not stated) | -1.38%
87 | C=CCc1cccc(/C=N/NC(=O)COc2ccc(-n3cnnn3)cc2)c1O | 11.2%
88 | Cc1ccc(C2C(C#N)C(C#N)N3CCCN23)cc1 (configuration not stated) | -13.7%
89 | COC(=O)CN(c1cccc(C(C)=O)c1)S(C)(=O)=O | 0.97%
90 | CN1CCc2nc(SC(C(=O)O)c3ccccc3)c(C#N)c(-c3cccs3)c2C1 (configuration not stated) | 45.7% (active)
91 | COCCCNC(=O)CNC(=S)N(Cc1cc(OC)c(OC)c(OC)c1)C1CCCC1 | -4.92%
92 | Cc1ccc(NC(=S)NC(=O)c2ccc(-c3ccccc3)cc2)cc1 | 4.74%
